Results published in PubChem BioAssay (Tox21).
Several values for one entry are separate records, joined by “and”; a condition that tells them apart may be missing. Equal entries are not always repeated. Results filed as inconclusive are left out. Where a call stands in place of a potency, no number is given. More than one record can exist for a structure, and the calls need not agree. Activity calls are given as the source filed them. Calls come from the whole dose curve. Peptide text beside a SMILES is read from it.

Assay: Nuclear factor erythroid 2-related factor 2/antioxidant responsive element (Nrf2/ARE) small molecule agonists: luciferase reporter gene qHTS assay in human keratinocytes (AID 1919969); note: nearly all actives have a fitted effect of over 35% in size
Potency is the fitted concentration of half-maximal effect.

Row | SMILES | Potency
1 | CC1(C)NC(=O)N(c2ccc([N+](=O)[O-])c(C(F)(F)F)c2)C1=O | inactive
2 | CC1Cc2ccccc2N1NC(=O)c1ccc(Cl)c(S(N)(=O)=O)c1 (stereo not drawn) | inactive
3 | CC(C)C(=O)Nc1ccc([N+](=O)[O-])c(C(F)(F)F)c1 | inactive
4 | COCC(C)O (stereo not drawn) | inactive
5 | COC(=O)c1cccc(C(=O)OC)c1 | inactive
6 | CC(C)NCC(O)c1ccc(O)c(O)c1 (stereo not drawn) | inactive
7 | O=C1CCCCCCCCCCCN1 | inactive
8 | CC1=C(/C=C/C(C)=C/C=C/C(C)=C/C(=O)O)C(C)(C)CCC1 | 68.7 µM (active) and 68.5 µM (active) and 23.7 µM (active)
9 | CC(=O)Nc1ccc(C(=O)O)cc1 | inactive
10 | OC[C@@H](O)[C@H](O)[C@H](O)[C@@H](O)CO | inactive
11 | NC(=O)N1c2ccccc2C=Cc2ccccc21 | inactive
12 | CN1CCC[C@H]1c1cccnc1 | inactive
13 | CC(C)(Oc1ccc(C2CC2(Cl)Cl)cc1)C(=O)O (stereo not drawn) | inactive
14 | OCCOCCN1CCN(C(c2ccccc2)c2ccc(Cl)cc2)CC1 (stereo not drawn) | inactive
15 | Oc1c(Cl)cc(Cl)cc1Sc1cc(Cl)cc(Cl)c1O | 6.13 µM (active) and inactive
16 | C=C[C@@]1(C)CC(=O)[C@]2(O)[C@@]3(C)[C@@H](O)CCC(C)(C)[C@@H]3[C@H](O)[C@H](OC(C)=O)[C@@]2(C)O1 | inactive
17 | CCOc1ccc(NC(=O)CC(C)O)cc1 (stereo not drawn) | inactive
18 | CC(C)c1cccc(C(C)C)c1 | inactive
19 | CCCCCCCCCCCCN | inactive
20 | CN(C)c1ccc(C(=C2C=CC(=[N+](C)C)C=C2)c2ccccc2)cc1 | 1.22 µM (active)
21 | COC(=O)CCC(=O)OC | inactive

Row | SMILES | Potency
22 | O=S(=O)(O)c1ccc2ccccc2c1 | inactive
23 | CCCCCCCCCCCC[N+](C)(C)Cc1ccccc1 | inactive
24 | NCCOCCO | inactive
25 | FC(F)(F)c1ccc(Cl)c(Cl)c1 | inactive
26 | CCCCCCCC(=O)O | inactive
27 | OC[C@H]1O[C@H](O[C@]2(CCl)O[C@H](CCl)[C@@H](O)[C@@H]2O)[C@H](O)[C@@H](O)[C@H]1Cl | inactive
28 | O=C(/C=C/C=C/c1ccc2c(c1)OCO2)N1CCCCC1 | inactive and 2.73 µM (active)
29 | CCCCCCCCCCCCCC(=O)O | inactive
30 | CC(C)=CCCC(C)CCO (stereo not drawn) | inactive
31 | CCOC(=O)c1ccc(O)cc1 | inactive
32 | C[C@H]1C[C@@H]2[C@H]([C@@H](O)C[C@@]3(C)[C@H]2CC[C@]3(O)C(=O)CO)[C@@]2(C)C=CC(=O)C=C12 | inactive
33 | O=C1OC2(c3ccccc31)c1cc(I)c(O)c(I)c1Oc1c2cc(I)c(O)c1I | inactive and 33.1 µM (active)
34 | CCCCN(CCCC)CCCC | inactive
35 | CCCCCCC(=O)O | inactive
36 | CS(=O)(=O)c1ccc([C@@H](O)[C@@H](CO)NC(=O)C(Cl)Cl)cc1 | inactive
37 | Cc1cccc(C(=O)O)c1 | inactive
38 | C=C(C)OC(C)=O | inactive
39 | CCCCCCCCCCCC(=O)OC | inactive
40 | Cc1cn([C@H]2C[C@H](N=[N+]=[N-])[C@@H](CO)O2)c(=O)[nH]c1=O | inactive
41 | COC(=O)[C@H](Cc1ccccc1)NC(=O)[C@@H](N)CC(=O)O (H-Asp-Phe-OMe) | inactive
42 | CC(O)COCC(C)O (stereo not drawn) | inactive

Row | SMILES | Potency
43 | c1ccc2scnc2c1 | inactive
44 | C/C=C/c1ccc(O)c(OC)c1 | inactive
45 | CCN(CC)C(=S)SSC(=S)N(CC)CC | inactive
46 | C[C@]12C=CC(=O)C=C1CC[C@H]1[C@@H]3C[C@@H](O)[C@](O)(C(=O)CO)[C@@]3(C)C[C@H](O)[C@@]12F | inactive
47 | COC(=O)c1ccccc1O | 68.7 µM (active) and inactive
48 | COc1ccc([N+](=O)[O-])cc1N | inactive
49 | COc1ccc(Nc2ccccc2)c(C)c1 | inactive
50 | c1ccc2c(c1)ccc1ccccc12 | inactive
51 | COc1cc2c(c(OC)c1OC)-c1ccc(OC)c(=O)cc1[C@@H](NC(C)=O)CC2 | 152 nM (active) and 217 nM (active) and 188 nM (active)
52 | CC1(C)C(=O)N(Cl)C(=O)N1Cl | inactive
53 | CC(C)(C)[C@@H](O)[C@@H](Cc1ccc(Cl)cc1)n1cncn1 | inactive
54 | C#C[C@]1(O)CC[C@H]2[C@@H]3CCc4cc(OC)ccc4[C@H]3CC[C@@]21C | 54.5 µM (active) and 26.6 µM (active)
55 | C#C[C@]1(O)CC[C@H]2[C@@H]3CCc4cc(O)ccc4[C@H]3CC[C@@]21C | inactive
56 | Cc1cc(=O)[nH]c(C(C)C)n1 | inactive
57 | Cc1cc(CC(=O)O)n(C)c1C(=O)c1ccc(Cl)cc1 | inactive
58 | Cc1ccccc1C(OCCN(C)C)c1ccccc1 (stereo not drawn) | inactive
59 | Cc1ncc(CO)c(CO)c1O | inactive
60 | CCCCCCCCCCCCCO | inactive
61 | O=C(O)c1cc(C(=O)O)cc(S(=O)(=O)O)c1 | inactive
62 | COc1ccccc1OCC(O)CO (stereo not drawn) | inactive
63 | Cc1cccc(C)c1 | inactive
